This note sets out measurements from PubChem BioAssay (NCI).

Where “and” joins values, the source holds several entries; their conditions need not be identical. Identical values can stand only once. About 83,000 compounds went through this panel and 20% of them were active in at least one assay; those are over-represented in the sample as a whole.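 Assay: single dose, 48 h. Readout: percent growth (0 = no net growth; negative = cell death). Active: <10.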 Calls of active or inactive are those of the source.

For the assay, the system named is HL-60(TB) leukemia. Put plainly: NCI-60 one-dose screen, 48 h (100 = growth as untreated, 0 = no growth, -100 = all killed). As to conditions: 10 µM unless noted.
Turning to `OC(COc1cccc2ccccc12)CN1CCN(c2ccc(Cl)cc2)CC1` (centres undefined), the growth is 55.5% (inactive) and 75.2% (inactive).
Then `O=c1[nH]cc(Cl)cc1O`, with 75.9% (inactive); and `Oc1c(Cl)cc(Cl)c2ccc(Cn3cc(-c4cc(F)cc(F)c4)nn3)nc12`, with 2.85% (active).
To `Cc1ccccc1/C=C1\CN(C(=O)OC(C)(C)C)C/C(=C\c2ccccc2C)C1=O` belongs 40.6% (inactive); to `O=C(CSc1nc2ccc([N+](=O)[O-])cc2[nH]1)Nc1cccc(C(F)(F)F)c1`, 0.11% (active); to `CN(Cc1ccccc1)c1nc(Cl)c(C2CC(c3ccc(Cl)cc3)=Cc3[nH][nH]c(=O)c32)s1` (centres undefined), 104% (inactive).
To `COc1ccc2c(c1)CC[C@H](O)/C2=C/c1cc(OC)c(OC)c(OC)c1` belongs -20.2% (active); to `COc1ccc(-c2c(N)n[nH]c2-c2cc(OC)c3c(c2)OCCO3)cc1`, 47.1% (inactive).
On to `Cc1ccc(Nc2ccc(Nc3ccc(C)cc3S(=O)(=O)O)c3c2C(=O)c2ccccc2C3=O)c(S(=O)(=O)O)c1`, for which the growth was 99.4% (inactive).
To `CCOC(=O)C(=O)C(C(=O)OCC)c1ccccc1` (centres undefined) belongs 95.6% (inactive); to `COCCCNC1=C(C#N)C(=O)NC(c2cccs2)S1` (centres undefined), 145% (inactive).
To `COc1ccc2c(c1)C(=O)c1c-2c(OCCN2CCCCC2)nc2ccc(OC)cc12` belongs 17.1% (inactive); to `C=CCn1c(SCC(=O)Nc2ccc(C(=O)/C=C/c3ccc(Cl)cc3)cc2)nnc1-c1cc(-c2ccc(S(N)(=O)=O)cc2)nc2ccccc12`, 75.7% (inactive); to `COc1ccc(Cc2nc3cc(OC)c(OC)cc3c(=O)[nH]2)cc1`, 16.4% (inactive).
To `N#Cc1ccc(/C=C/C(=O)c2ccccc2)cc1` belongs -15.6% (active) and 17.7% (inactive); to `Oc1c(C(Nc2cccc3ccccc23)c2ccccc2)ccc2cccnc12` (centres undefined), -37.4% (active); to `NS(=O)(=O)c1ccc(-n2ncc(NC(=O)Nc3ccc(S(=O)(=O)Nc4nccs4)cc3)c2-c2ccccc2)cc1`, 92.5% (inactive).
Regarding `c1ccc(OCC[P+](c2ccccc2)(c2ccccc2)c2ccccc2)cc1`, the growth was -19.4% (active).
To `CC1(C)OC(=O)CC1=O` belongs 91.5% (inactive).
To `CC(C)(C)CC(C)(C)c1ccc(OCCOCC[N+](C)(C)CC(=O)[O-])cc1` belongs 96.1% (inactive); to `Nc1ncnc2c1N=C(c1ccc3c(c1)OCO3)CC(c1cccc(Nc3ccnc4cc(Cl)ccc34)c1)N2` (centres undefined), 37.9% (inactive).
To `CCN(CC)CCNCC(=O)Oc1ccc(/C=C/C(=O)CC(=O)/C=C/c2ccc(OC(=O)CNCCN(CC)CC)c(OC)c2)cc1OC` belongs -22.6% (active); to `Cc1cc(=O)[nH]c2c(C#N)cnn12`, 106% (inactive).
As for `O=C(Cc1ccccc1)Nc1nc(O)c(/C=C2\C(=O)C=Cc3ccccc32)s1`, the growth is 103% (inactive).
To `COc1ccccc1NC(=O)Cn1cc(CN2CCN(c3ccnc4cc(Cl)ccc34)CC2)nn1` belongs 131% (inactive); to `CCc1cccc(CC)c1NC(=O)c1sc2nc3c(cc2c1N)CCCC3`, 41% (inactive); to `Cc1ccc2c(c1)sc(-c1ccc(N(C)C)cc1)[n+]2C`, -45.4% (active).
Then `O=C(N[C@@H]1CCCc2ccccc21)[C@H](CCC(=O)N1CCN(C2CCCCC2)CC1)N1C(=O)[C@@H](N2C(=O)OC[C@@H]2c2ccccc2)[C@H]1/C=C/c1ccccc1`, with -8.1% (active); and `O=C1Nc2cc(Cl)ccc2/C1=C/c1ccc(N2CCOCC2)s1`, with 93.4% (inactive); and `COc1ccc(/C=C(\C#N)c2ccccc2)cc1`, with 95.8% (inactive).
On to `CCOc1ccc(NC(=S)N2CCC(CCCC3CCN(C(=S)Nc4ccc(OCC)cc4)CC3)CC2)cc1`, for which the growth is 68.9% (inactive).
To `O=C(c1ccccc1)C(CN1CCCCC1)c1ccccc1` (centres undefined) belongs -43.7% (active); to `O=c1scc(-c2ccc(C(F)(F)F)cc2)s1`, 92.7% (inactive); to `Cc1cc2c(F)c(Oc3ncnc(Nc4ccc(N5C[C@@H](C)N[C@@H](C)C5)cc4)c3C#N)cc(F)c2[nH]1`, -54.6% (active).
Then `CN1CNC(=O)NC1`, with 85.5% (inactive) and 102% (inactive); and `Cn1cc(C(=O)c2nc(-c3c[nH]c4ccccc34)no2)c2cc(F)ccc21`, with -6.73% (active); and `COc1cc(C2CC(c3ccc(Nc4nc(NCCO)nc(N5CCOCC5)n4)cc3)=NN2c2cc(Cl)cc(Cl)c2)cc(OC)c1OC` (centres undefined), with 44.9% (inactive).
Then `O=C(OCc1ccc2c(Cl)cc(Cl)c(O)c2n1)N1CCN(C(=O)c2cc3cc(F)ccc3[nH]2)CC1`, with -49.4% (active); and `COc1cc(-c2cc(-c3cccs3)c(C#N)c(N3CCOCC3)n2)cc(OC)c1OC`, with 58.9% (inactive).
